Article PMC5540273 (PLoS ONE, 2017)

System: KIT-autoinhibited
Conditions: concentration: 1 μM,replicates: in singlicate; n = 1
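Also: KINOMEscan kinase panel screen.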

| Compound | %Inh [%] |
| --- | --- |
| CC(C)S(=O)(=O)N1CCN(Cc2ccc3c(c2)nc(NC(=O)c2ccsc2)n3C[C@H](O)c2ccccc2)CC1 [GW635815] | 20 |
| Cn1ccc2ncnc(Oc3ccc(NC(=O)Nc4cccc(C(F)(F)F)c4)c(Cl)c3)c21 | 37 |
| Cn1ccc2ncnc(Oc3ccc(NC(=O)Nc4ccnc(C(F)(F)F)c4)c(Cl)c3)c21 | 22 |
| Cc1cccc2c(-c3ccncc3)c(-c3ccc(F)cc3)nn12.Cl [GW461487] | 0 |
| Cc1ccc2c(-c3ccnc(Nc4ccc(C(F)(F)F)cc4)n3)cnn2n1 [GW819776] | 34 |
| Cc1n[nH]c2cc(Nc3ccnc(Nc4cccc(CN5CCOCC5)c4)n3)ccc12 [GW682569] | 28 |
| CCn1c(-c2nonc2N)nc2cncc(Br)c21 [SB-738004] | 55 |
| CN1CCN(CCCNc2nccc(-c3c(-c4ccc(F)cc4)nn4cc(C(N)=O)ccc34)n2)CC1 [GW622475] | 2 |
| Nc1nccc(-c2ccc3c(N)n[nH]c3c2)n1 [GSK1034945] | 0 |
| Cc1ccc(C(=O)Nc2ccc(Oc3ccc4nc(NC(=O)C5CC5)cn4c3)c(F)c2)c(=O)n1-c1ccccc1 | 24 |
| Cn1ccc2ncnc(Oc3ccc(NC(=O)Nc4cncc(C(F)(F)F)c4)c(Cl)c3)c21 | 17 |
| NC(=O)Nc1sc(-c2ccc(F)cc2)cc1C(N)=O [GW789449] | 48 |
| Cn1ccc2ncnc(Oc3ccc(NC(=O)Nc4cc(C(C)(C)C)on4)c(Cl)c3)c21 | 30 |
| COC(=O)c1cccc(NC(=O)NC2CCN(c3ccnc(Nc4cc(OC)c(OC)c(OC)c4)n3)C2)c1 (stereo not shown) [GSK1379767] | 0 |
| O=C(Nc1ccccc1)c1cccc(Oc2ccc3nccn3n2)c1 | 8 |

System: KIT
Conditions: concentration: 1 μM,replicates: in singlicate; n = 1

| Compound | %Inh [%] |
| --- | --- |
| Cn1ccc2ncnc(Oc3ccc(NC(=O)Nc4cnn(C(C)(C)C)c4)c(Cl)c3)c21 | 99.8 |
| COc1cc2ncn(-c3cc(OCC4CCCCC4)c(C(N)=O)s3)c2cc1OC [GSK204559] | 31 |
| COc1cccc(CNC(=O)NC2CCN(c3ccnc(Nc4cc(OC)c(OC)c(OC)c4)n3)C2)c1 (stereo not shown) [GSK1379765] | 60 |
| Cn1ccc2ncnc(Oc3ccc(NC(=O)Nc4cccc(C(F)(F)F)c4)c(F)c3)c21 | 100 |
| CNC(=O)c1ccccc1Nc1nc(Nc2cccc(CS(C)(=O)=O)c2)ncc1C.O=CO [GSK1520489] | 97.8 |
| C[C@@H](Oc1cc(-n2cnc3cc(-c4cnn(C)c4)ccc32)sc1C(N)=O)c1ccccc1Cl [GSK580432] | 96.4 |
| COc1cc(Nc2nccc(N3CCC(NC(=O)c4cccc(C#N)c4)C3)n2)cc(OC)c1OC (stereo not shown) [GSK1379751] | 43 |
| Cc1ccn2nc(-c3ccc(F)cc3)c(-c3ccncc3)c2c1.Cl [GW457859] | 26 |
| CN1CCN(CCNc2nc3cc(Oc4ccc(NC(=O)Nc5cc(C(F)(F)F)ccc5F)cc4)ccc3[nH]2)CC1.Cl.Cl [GW768504] | 99.8 |
| NC(=O)c1ccc(-c2cc3ncnc(SCC(=O)O)c3s2)cc1 | 68 |
| CC(=O)c1c(-c2ccncc2)[nH]c(-c2ccncc2)c1C [GW493036] | 0 |
| O=C(Nc1cccc(C(F)(F)F)c1)c1cccc(Oc2ccc3nccn3n2)c1 | 99.9 |
| CC(=O)Nc1nc2cnc(Nc3cc(NC(=O)c4cccc(CC(C)(C)C#N)c4)ccc3C)nc2s1 | 100 |
| COc1ccc(Nc2nccc(N3CCC(NC(=O)c4cccc(C#N)c4)C3)n2)cc1 (stereo not shown) [GSK1379730] | 0 |
| Cl.c1ccc(Oc2ccc(Nc3ccnc4cc(-c5ccc(CN6CCNCC6)o5)ccc34)cc2)nc1 [GW567142] | 87 |
| O=C(Nc1ccc(Oc2ccc3nc(NC(=O)C4CC4)cn3n2)c(F)c1)c1cccn(-c2ccccc2)c1=O | 100 |
| Cl.Cl.NC[C@H](CC1CCCCC1)NC(=O)c1ccc(-c2ccnc3[nH]ccc23)s1 [GSK1581428] | 65 |
| COC(=O)Nc1nc2cc(Oc3ccc(NC(=O)Nc4cc(C(F)(F)F)ccc4Cl)cc3)ccc2[nH]1.Cl [GW697465] | 100 |
| CC(C(=O)NC1CCN(c2ccnc(Nc3ccc(F)cc3)n2)C1)c1ccc(Cl)cc1 (stereo not shown) [GSK1379713] | 10 |
